CCHFV vOTU inh = CCHFV vOTU protease inhibitors, primary screen, biochemical, Pep-AMC substrate, fluorescence; inhibition, % at 11.5 µM; AID 651958, 2012; Crimean-Congo hemorrhagic fever virus L polyprotein viral ovarian tumor (vOTU) protease …; 370,000 tested, 0.55% active
VHR inh abs = VHR1 phosphatase inhibitors, primary screen, biochemical, absorbance, uHTS; Dual specificity protein phosphatase 3 (Homo sapiens), P51452; recombinant VHR phosphatase, pNPP absorbance; inhibition, % at 13.3 µM; 290,000 tested, 0.52% active; AID 1654, 2009; in the data active = inhibition above about 50%
SARS 3CLpro inh = SARS-CoV 3CLpro protease inhibitors, primary screen, biochemical, quenched FRET; Replicase polyprotein 1ab (Severe acute respiratory syndrome coronavirus), P0C6X7; recombinant SARS-CoV 3CLpro, quenched FRET peptide cleavage; inhibition, % at 6 µM; 290,000 tested, 0.14% active; in the data active = inhibition above about 12%
RecA splice inh = Mtb RecA intein splicing inhibitors, primary screen, biochemical, fluorescence, HTS. Protein RecA (Mycobacterium tuberculosis (strain ATCC 25618 / H37Rv)), P9WHJ3. cell-free RecA intein splicing. inhibition, % (concentration not given with the values). 290,000 tested, 0.75% active. AID 2221, 2009; in the data active = inhibition above about 30%
Target sequence (P9WHJ3 whole entry, looked up, canonical isoform): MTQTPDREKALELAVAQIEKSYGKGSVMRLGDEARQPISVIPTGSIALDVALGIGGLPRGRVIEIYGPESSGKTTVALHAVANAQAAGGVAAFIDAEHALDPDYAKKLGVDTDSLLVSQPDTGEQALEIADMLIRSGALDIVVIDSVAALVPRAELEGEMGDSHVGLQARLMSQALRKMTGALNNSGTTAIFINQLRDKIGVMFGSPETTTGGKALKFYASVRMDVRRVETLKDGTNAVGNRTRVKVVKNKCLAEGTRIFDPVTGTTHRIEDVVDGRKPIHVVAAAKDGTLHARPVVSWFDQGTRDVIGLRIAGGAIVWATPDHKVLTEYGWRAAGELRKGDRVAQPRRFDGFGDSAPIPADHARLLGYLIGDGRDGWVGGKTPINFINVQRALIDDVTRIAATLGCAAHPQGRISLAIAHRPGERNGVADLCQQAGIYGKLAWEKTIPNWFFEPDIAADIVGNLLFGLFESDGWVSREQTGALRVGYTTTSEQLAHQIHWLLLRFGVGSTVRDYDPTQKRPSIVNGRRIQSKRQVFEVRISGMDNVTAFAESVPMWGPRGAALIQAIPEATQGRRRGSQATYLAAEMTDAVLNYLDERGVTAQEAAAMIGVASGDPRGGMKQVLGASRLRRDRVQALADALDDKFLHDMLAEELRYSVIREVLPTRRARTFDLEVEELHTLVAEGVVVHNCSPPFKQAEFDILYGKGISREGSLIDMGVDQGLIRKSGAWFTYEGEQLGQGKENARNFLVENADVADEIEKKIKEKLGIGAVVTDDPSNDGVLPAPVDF
GDH-TPI counter = GDH-TPI coupling enzyme inhibitors, primary screen, artefact control for M. tuberculosis FBA inhibitor project, biochemical, absorbance, full deck | AID 588335, 2011 | inhibition, % at 4.8 µM | GDH-TPI coupled enzyme counterscreen, NADH absorbance | 360,000 tested, 1.2% active
FBA Mtb inh = Mtb FBA enzyme inhibitors, primary screen, biochemical, fluorescence, strain H37Rv; 360,000 tested, 2.3% active; AID 588726, 2011; Fructose-bisphosphate aldolase (Mycobacterium tuberculosis (strain ATCC 25618 / H37Rv)), …; inhibition, % at 1 µM; purified M. tuberculosis FBA, fluorescence read-out; in the data active = inhibition above about 27%
Each line names hits and unclear results; the compound was inactive in the other large screens. Most compounds without a hit are left out; they make up all but 4.7% or so of the library. Cut-off read from the data, not from the text of the source, unless noted: active = inhibition above about 30%; inactive = the rest.

O=[N+]([O-])c1cccc(COc2cccc(CN3CCCCC3)c2)c1	none (no result: VHR inh abs, SARS 3CLpro inh, RecA splice inh)
Cc1ccc(C(C(=O)NCC2CCCO2)N(C(=O)c2snc(C(N)=O)c2N)c2ccc(F)cc2)o1 (stereo unspecified)	none
CC(C)Cn1c(-c2cccs2)nc2nc3ccccc3nc21	FBA Mtb inh active
CNc1cnn(-c2ccccc2)c(=O)c1Cl	none
COc1cc(C(=O)OC2C[C@H]3CC[C@@H](C2)N3C)ccc1O (stereo partly specified)	none
Cc1cccc(NC(=O)c2ccc(C)c(S(=O)(=O)N3CCCCC3)c2)n1	none (no result: VHR inh abs, SARS 3CLpro inh)
Cc1c(C(=O)NCC2COc3ccccc3O2)oc2ccc(S(=O)(=O)N(C)C3CCCCC3)cc12 (stereo unspecified)	VHR inh abs 52.3
O=C(Nc1ccc2c(c1)C(=O)NC2=O)c1cccc(Cl)c1	none
C[C@@H]1CN([C@@H](C)CO)C(=O)CCCn2cc(nn2)CO[C@H]1CN(C)C(=O)Nc1cccc(C(F)(F)F)c1	none (no result: VHR inh abs, SARS 3CLpro inh, RecA splice inh, GDH-TPI counter, FBA Mtb inh)
Cc1cccc(Cn2ncc(Cl)c(Cl)c2=O)c1	RecA splice inh 55
C=CCNC1=C(Cl)C(=O)N(c2cccc(Cl)c2Cl)C1=O	none
COc1ccc(C(=O)NCc2ccc3c(c2)cc(C)n3C)cc1	none
CCOc1ccc(NC(=O)Nc2cc(-c3ccccc3)sc2C(=O)OC)cc1	none
COc1ccc(/C=C(\NC(=O)c2ccc(OC)cc2)C(=O)NC(CCSC)C(=O)O)cc1 (stereo unspecified)	none
O=C(CC(=O)c1ccccc1)Nc1ccc([N+](=O)[O-])cc1	none (no result: VHR inh abs, SARS 3CLpro inh, RecA splice inh)
CCC(=O)/C=C1/Sc2ccccc2N1CC	GDH-TPI counter 39
Cn1c(=O)c2c(nc(N/N=C/c3ccncc3)n2Cc2ccccc2)n(C)c1=O	GDH-TPI counter 59
CN(C)S(=O)(=O)c1ccc2nc(NC(=O)c3cccs3)sc2c1	none
COc1ccc(OCc2nn3c(-c4ccccc4)nnc3s2)cc1	none (no result: VHR inh abs, SARS 3CLpro inh, RecA splice inh, GDH-TPI counter, FBA Mtb inh)
Cc1ccccc1NC(=O)NC1CCS(=O)(=O)C1 (stereo unspecified)	none
CC(C)N(CCNS(=O)(=O)c1ccc(Cl)cc1)C(C)C	none
O=S(=O)(Nc1ncccn1)c1ccc(Nc2ncnc3ccccc23)cc1	GDH-TPI counter 49
O=C1NCCc2c1[nH]c1ccccc21	FBA Mtb inh 27
COc1ccc(/C=C/C(=O)Nc2ccccc2)cc1OC	none
O=S(=O)(Nc1ccc(-c2nc3cccnc3s2)cc1)c1ccccc1F	GDH-TPI counter 62, FBA Mtb inh active
CCN1CCN(CC(=O)n2c3c(c4ccccc42)CC(C)CC3)CC1 (stereo unspecified)	none
Cc1oc(-c2cccs2)nc1CS(=O)CC(=O)NCc1ccc2c(c1)OCO2 (stereo unspecified)	none
CCOC(=O)C1CCN(S(=O)(=O)c2ccc(-c3ccc(=O)[nH]n3)o2)CC1	VHR inh abs 51
CCOC(=O)N1CCc2c(sc3nc4n(c(=O)c23)N=C(C)CS4)C1	GDH-TPI counter 30.9
COc1cccc(-c2cnc(C(O)c3ccc(OC)c(F)c3)[nH]2)c1 (stereo unspecified)	none (no result: VHR inh abs, SARS 3CLpro inh, RecA splice inh)
COc1ccccc1N1CCN(C2CCCN(C(=O)CCn3cncn3)C2)CC1 (stereo unspecified)	VHR inh abs 57.1
O=C(N/N=C/c1ccc(Br)o1)c1ccc2c(c1)OCCO2	GDH-TPI counter 41.4
C=CCNc1cccc2c1S(=O)(=O)N[C@@H](Cc1ccccc1)CO2	none (no result: VHR inh abs, SARS 3CLpro inh, RecA splice inh, GDH-TPI counter, FBA Mtb inh)
O=C(O)c1ccc(N/N=C/C=C/c2ccccc2)cc1	GDH-TPI counter 33
CC(C)NC(=O)C1(C)CSCC(=O)N1Cc1ccco1 (stereo unspecified)	none (no result: VHR inh abs, SARS 3CLpro inh, RecA splice inh, GDH-TPI counter, FBA Mtb inh)
CN(C)c1ccc(C(=O)c2ccc(O)cc2O)cc1	none
CCc1cccc(C)c1NC(=O)COC(=O)CSCc1ccccc1	none (no result: VHR inh abs, SARS 3CLpro inh, RecA splice inh)
CC1=NN(c2cccc([N+](=O)[O-])c2)C(=O)C1	RecA splice inh 84
CCCCNc1c(-c2ccc(SC3CCCCC3)cc2)nc2ccccn12	FBA Mtb inh 50.1 (no result: VHR inh abs, SARS 3CLpro inh)
CC1(C)CC(=O)c2sc(NC(=O)C3COc4ccccc4O3)nc2C1 (stereo unspecified)	GDH-TPI counter 34
CCC(=O)OCCCN1CCC2(CCC(c3ccccc3)CC2)C1=O (stereo unspecified)	none (no result: VHR inh abs, SARS 3CLpro inh, RecA splice inh, GDH-TPI counter, FBA Mtb inh)
O=C(Nc1ccc(N2CCOCC2)cc1)c1csc(COCCO)n1	none (no result: VHR inh abs, SARS 3CLpro inh, RecA splice inh)
Clc1c(-c2ccccc2)nnn1-c1ccccc1	none
CN(CCO)c1nc(N)c(C#N)c(CC#N)c1C#N	GDH-TPI counter 34 (no result: RecA splice inh)
CN(C)c1ccc(NC(=O)C2C3C=CC(C3)C2C(=O)O)cc1 (stereo unspecified)	CCHFV vOTU inh 78.4
CSc1nncn1/N=C/c1ccc2c(c1)OCO2	GDH-TPI counter 35
O=C(Oc1ccc2ccccc2c1)c1ccco1	RecA splice inh 35
CC1=CS/C(=C(/C#N)C(=O)N2CCOCC2)N1c1ccccc1	GDH-TPI counter 32
COc1ccc(/C=C(/NC(=O)c2ccccc2)C(=O)N/N=C/c2ccncc2)cc1	GDH-TPI counter 35.0 (no result: RecA splice inh)
O=C(CSc1nnnn1-c1ccccc1)N1CCCc2ccccc21	none
COC(=O)C(C)Oc1cc(OC(C)C(=O)OC)c2c(C)c(Cl)c(=O)oc2c1 (stereo unspecified)	FBA Mtb inh active
CCOc1ccc(N(CC(=O)Nc2ccccc2Cl)S(C)(=O)=O)cc1	VHR inh abs 59
COc1ccc(S[C@]2(C(=O)N3CCN(C(C)=O)CC3)CC(=O)N[C@@H]2c2ccc(OC)cc2)cc1	none (no result: VHR inh abs, SARS 3CLpro inh, RecA splice inh, GDH-TPI counter, FBA Mtb inh)
CCOc1ccccc1Nc1cc2n(c(=O)n1)CCc1cc(OC)c(OC)cc1-2	GDH-TPI counter 34 (no result: VHR inh abs)
O=C(Nc1nc2ccc(F)cc2s1)c1cccs1	GDH-TPI counter 40.2
COc1cccc2c1cc1c(=O)n(CC(=O)N3CCCCCC3)nc(C)n12	FBA Mtb inh active
CCOC(=O)COc1ccc(C(c2c(C)[nH][nH]c2=O)c2c(C)[nH][nH]c2=O)cc1	none
COC(=O)c1sc(-c2ccc(Cl)cc2)cc1NC(=O)c1ccccc1C(=O)O	GDH-TPI counter 31.7
Cc1ccc(N(C(=O)c2snc(C(N)=O)c2N)C(C(=O)NCc2ccccc2)c2ccncc2)c(C)c1 (stereo unspecified)	none (no result: RecA splice inh)
CCOC(=O)c1ccc(N2C(=O)C3C(/C=C/c4ccccc4)OC4(C(=O)c5ccccc5C4=O)C3C2=O)cc1 (stereo unspecified)	none

Bioassay records: PubChem, several laboratories
